Tg IFNy HTS: blocks Toxoplasma gondii growth in the presence of IFN-gamma. AID 1259416. Toxoplasma gondii growth in IFN-gamma-treated host cells; hits give low values. activity change, negative = inhibition, % (test concentration not listed). 3.8% of 69,000 active; in the data active means activity change below about -70%, passing the limit was not always enough;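 further: host cells are HeLa cells infected with Toxoplasma gondii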
An asterisk follows results filed as active; i = inactive; ! = not active in a repeat. The sample as a whole holds a higher share of hits than the screen did.

SMILES	Tg IFNy HTS
O=C(NCC1CC1)c1c(O)c2cccnc2n(Cc2ccccc2)c1=O	-91.7*
CN(C)CCO[C@@H]1C[C@@H]2CN(c3ncc(F)cn3)CCN2C1	-6.9
C=CCN1CC[C@H]2[C@@H]1CCN2C(=O)c1cc(C)on1	19.3
c1ccc(CN2C[C@H]3OCCN(CC4CCCO4)[C@H]3C2)nc1 (stereo partly drawn)	37.6
O=C(c1cscn1)N1CCN2C[C@H](OCc3ccccn3)C[C@@H]2C1	-1.5
Cc1ccc(C)c(NC(=O)c2cc3cccnc3n(Cc3ccccc3)c2=O)c1	-0.6
C[N+]1(C)CCc2cc3c(cc2C1[C@@H]1OC(=O)c2c1ccc1c2OCO1)OCO3 (stereo partly drawn)	-36.9
CN1C(=O)C2(CCN(Cc3cccn3C)CC2)c2ccccc21	34.3
COc1ccc(CNC(=O)c2cc3cccnc3n(Cc3ccc(Cl)cc3)c2=O)cc1	-113.5*
O=C(NCc1ccccc1Cl)c1cc2cccnc2n(Cc2ccccc2)c1=O	-3.4
Cc1ccc(C)c(NC(=O)c2c(O)c3cccnc3n(Cc3ccccc3)c2=O)c1	78.7
O=C(c1cccc(Cl)c1)C1CCCN(C2CCCCC2)C1 (stereo not drawn)	-3.2
Cc1ccc2c(c1)Cc1c(C(=O)NN3CCCCC3)nn(-c3ccc(Cl)cc3Cl)c1-2	-74.6*!
O=C(NCc1ccc2c(c1)OCO2)c1cc2cccnc2n(Cc2ccccc2)c1=O	132.8
COCC(=O)N1CC[C@@]2(CN(C)C[C@@H]2COCc2ccccn2)C1	3.7
Cc1ccc(CN2CCOC3CNCC[C@@H]32)o1 (stereo partly drawn)	10.6
COCC1CCC2(CCN(c3ncccn3)CC2)N1CC1CC1 (stereo not drawn)	38.6
COC(=O)C1(CC(=O)N2CCOCC2)C(=O)CC2CCC1N2Cc1ccc(F)cc1 (stereo not drawn)	13.6
O=C(NCC(F)(F)F)C1=NOC2(CCNC2)C1 (stereo not drawn)	106.3
O=C(NCc1ccco1)c1cc2cccnc2n(Cc2ccc(F)cc2)c1=O	-95.0*
C=CCN1CC[C@@H]2[C@@H]1CCN2C(=O)c1cncc(C)c1	-98.4*
N#CCN1CCC2(CC1)C(=O)N(c1cncnc1)c1ccccc12	26.1
CC(C)N1C2COCC1CN(Cc1nccs1)C2	5.5
CCN(Cc1ccc(F)cc1)C(=O)C(C)N1CCCC1=O (stereo not drawn)	-1.2
N#CC(C#N)=Cc1ccc([N+](=O)[O-])c(O)c1	13.3
SMILES	Tg IFNy HTS
COc1ccc(Cl)cc1NC(=O)c1cc2cccnc2n(Cc2ccc(F)cc2)c1=O	42.4
C[C@]12CCC(=O)C=C1CCC1C2CC[C@@]2(C)C1CC[C@@H]2O (stereo partly drawn)	-87.5*
CO[C@@H]1C(O)[C@H](O[C@H]2CC[C@@]3(C=O)[C@H](CC[C@@H]4[C@@H]3CC[C@]3(C)[C@@H](C5=CC(=O)OC5)CC[C@]43O)C2)OC(C)[C@@H]1O (stereo partly drawn)	-74.6*
Cc1noc(C)c1CN1CC2CC(C1)N(CC(=O)O)C2 (stereo not drawn)	107.3
COc1ccc(CC(=O)N2CCN(Cc3ccc4c(c3)OCO4)CC2)cc1OC	13.3
CCCCCOc1c(OC)ccc2cc(C(=O)NCc3ccc4c(c3)OCO4)c(=O)[nH]c12	-73.6*!
Fc1ccc(C(OCCN2CCN(CCCc3ccccc3)CC2)c2ccc(F)cc2)cc1	13.7
c1ccc(CN2CCO[C@H]3[C@H]2CC[C@H]3OCc2cccnc2)nc1	9.0
CC(=O)O[C@H]1C[C@@H](OC(C)=O)C(C)(C)C2C[C@@H](OC(C)=O)[C@]3(C)C(CC[C@@]4(C)[C@H](c5ccoc5)C(=O)[C@H]5O[C@]543)[C@]21C (stereo partly drawn)	15.3
Cn1ccnc1C1(O)CCCC2CNCC21 (stereo not drawn)	29.4
Clc1ccc(C23CNCC2C3)cc1Cl (stereo not drawn)	14.8
C=CCN1CC[C@@H]2[C@@H]1CCN2c1ncc(F)cn1	2.8
CC(=O)O[C@@H]1C[C@@]2(C)[C@H](c3ccoc3)C[C@H]3O[C@]32[C@]2(C)C(=O)C(=O)C3C(C)(C)C(=O)C=C[C@]3(C)C12 (stereo partly drawn)	-83.3*
CCN1CC[C@@H]2[C@H]1CCN2Cc1cnn(C)c1	0.1
COc1ccc(CCNC(=O)c2cc3cccnc3n(Cc3ccccc3F)c2=O)cc1OC	37.6
COCC12CCCOC1CCN(Cc1ccncc1)C2 (stereo not drawn)	-0.2
O=C(NCc1cccs1)c1cc2cccnc2n(Cc2ccccc2)c1=O	-62.4
CO[C@H]1[C@H](O)[C@@H](O[C@H]2CC[C@]3(C=O)C4CC[C@]5(C)[C@@H](C6=CC(=O)OC6)CC[C@]5(O)C4CC[C@@H]3C2)O[C@@H](C)[C@@H]1O (stereo partly drawn)	-83.1*
CC(=O)O[C@H]1C[C@H](O[C@H]2[C@@H](O)C[C@H](O[C@H]3[C@@H](O)C[C@H](O[C@H]4CC[C@@]5(C)C(CCC6C5C[C@@H](O)[C@]5(C)[C@@H](C7=CC(=O)OC7)CC[C@]65O)C4)O[C@@H]3C)O[C@@H]2C)O[C@H](C)[C@H]1O[C@@H]1O[C@H](CO)[C@@H](O)[C@H](O)[C@H]1O (stereo partly drawn)	-73.3*
C[C@]1(O)CC[C@H]2[C@@H]3CCC4=CC(=O)CC[C@]4(C)[C@@]3(F)[C@@H](O)C[C@@]21C	12.1
Cc1cccc(-c2ncc(CN3C[C@H]4CC[C@H]3C4)cn2)c1	9.4
Cc1cccc(NC(=O)c2c(O)c3cccnc3n(Cc3ccccc3)c2=O)c1C	14.9
Cc1cccc2nc(CNC(=O)C3CC4(CCNCC4)CN3)cn12 (stereo not drawn)	4.6
CC(=O)O[C@@H]1CC2C(C)(C)C(=O)C=C[C@]2(C)C2CC[C@]3(C)C(=CC(=O)O[C@H]3c3ccoc3)[C@@]21C (stereo partly drawn)	-87.6*
CC[C@H]1CN2CCC1C[C@@H]2[C@H](O)c1ccnc2ccc(OC)cc12 (stereo partly drawn)	-79.1*
SMILES	Tg IFNy HTS
O=C(CCC1C(=O)NC(=O)NC1=O)Nc1ccc(Oc2ccc(F)cc2)cc1	10.1
COc1ccc(CNC(=O)c2cc3cccnc3n(Cc3ccc(F)cc3)c2=O)cc1	-42.9
CCn1nc(C)c(CNC(C)Cc2cccc(F)c2)c1C (stereo not drawn)	-49.9
C=CCOC1C2CCC1N(Cc1ccccn1)CCO2 (stereo not drawn)	-91.6*
OCCN1CCOC2C(Cn3ccnc3)CCC21 (stereo not drawn)	2.4
NCC(CC(=O)O)c1ccccc1 (stereo not drawn)	-1.3
c1cc2c(c(-c3nccc4occc34)c1)CCNC2	-48.5
O=Cc1cn(Cc2ccc(F)cc2)c2ccccc12	-2.7
O=C(NC1CCCC1)c1cc2cccnc2n(Cc2ccc(Cl)cc2)c1=O	74.1
COc1ccc(CCNC(=O)c2cc3cccnc3n(Cc3ccccc3)c2=O)cc1OC	14.9
C=CCOCc1cncc2c1CCN(CC1CCOCC1)C2	-4.9
Cc1cccc(CN2C[C@H]3CN(c4ccsc4)C(=O)[C@@H]3C2)n1	-12.2
O=C(Nc1ccc(F)cc1Cl)c1c(O)c2cccnc2n(Cc2ccccc2)c1=O	142.0
C[C@]12CCC(=O)C=C1CCC1C2CC[C@@]2(C)C1CC[C@H]2O (stereo partly drawn)	11.0
CN1CCO[C@H]2CN(c3ncccn3)C[C@@H]21	-6.3
CCOC(=O)C1(O)C(=O)Nc2cc(OC)cc(OC)c21 (stereo not drawn)	-40.7
COC(=O)c1cccc(CN(C)C(C)Cc2cc(C)ccn2)n1 (stereo not drawn)	4.6
CC(C)N1CCO[C@@H]2CN(Cc3nccs3)C[C@@H]21	5.3
O=C(O)CN1CC2CC1CN(Cc1ccoc1)C2 (stereo not drawn)	15.3
CCOc1ccccc1NC(=O)c1cc2cccnc2n(Cc2ccccc2)c1=O	21.6
Cn1cccc1CN1CCC2(CCCN(Cc3ccccn3)C2)C1 (stereo not drawn)	-4.5
